Inconclusive results are not listed. The source made the active and inactive calls. Unless noted, calls follow the shape of the dose curve; as a rule, active = well fitted curve in the direction sought with a large enough effect in the repeat runs; inconclusive = weak or mixed curves; inactive = no such curve, though single readings can be large; an effect the other way counts as inactive or inconclusive.
Tests used:
[1] = qHTS assay for small molecule agonists of the p53 signaling pathway (AID 651631; calls by dose curve; also: nearly all actives have a fitted effect of over 15% in size)
How it was run: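 Testing took place in human colorectal HCT-116 cells with stable p53RE-driven beta-lactamase. After 16 h of compound exposure at 37 °C, a FRET substrate was added and fluorescence recorded 2 h later.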

[2] = qHTS assay for small molecules that induce genotoxicity in human embryonic kidney cells expressing luciferase-tagged ATAD5 (AID 651632); also: nearly all actives have a fitted effect of over 15% in size
How it was run: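 Cells were seeded at 2,000 per well, dosed with compound, and incubated 16 hr at 37C in 5% CO2. Luciferase activity was then quantified after a 30 min room-temperature incubation with Amplite.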

[3] = qHTS assay for small molecule agonists of the p53 signaling pathway - cell viability (AID 651633; calls by dose curve; also: series mostly up to about 83 µM; nearly all actives have a fitted effect of over 30% in size)
How it was run: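 p53RE-bla cells, seeded at 4,000 per well and rested 5 h at 37 C/5% CO2, received compounds in DMSO for 16 h at 37 C. CellTiter-Glo was then added, and luminescence was read after 30 min at room temperature to gauge cytotoxicity.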

[4] = qHTS assay for small molecules that induce genotoxicity in human embryonic kidney cells expressing luciferase-tagged ATAD5 - cell viability (AID 651634; calls by dose curve; also: nearly all actives have a fitted effect of over 25% in size)
How it was run: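 Cells (HEK293T, luciferase-tagged ATAD5) are seeded at 2,000 per well, dosed with compound or DMSO vehicle, and incubated 15.5 hr at 37C and 5% CO2. CellTiter-Fluor is added for 30 min before fluorescence is measured.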

[5] = qHTS assay for small molecule disruptors of the mitochondrial membrane potential - cell viability (AID 720634; calls by dose curve;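 also: human HepG2 liver cancer cells; series mostly up to about 83 µM; nearly all actives have a fitted effect of over 20% in size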)
How it was run: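 Cytotoxicity was measured by ATP quantitation in HepG2 wells that had first been treated with compound for 1 hr and stained with m-MPI dye; CellTiter-Glo incubation was 30 min at room temperature.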

[6] = qHTS assay to test for compound auto fluorescence at 590 nm (red) in HepG2 cells (AID 720674)
How it was run: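 Compound auto-fluorescence is scored relative to Rose Bengal sodium, measured at 540/590 nm in live HepG2 cultures after 1 hr compound contact (37 C, 5% CO2).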

[7] = qHTS assay to test for compound auto fluorescence at 535 nm (green) in HepG2 cells (AID 720675)
[8] = qHTS assay to test for compound auto fluorescence at 460 nm (blue) in HEK293 cells (AID 720678)
How it was run: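 HEK293 cells (2,000/well, medium with 10% dialyzed FBS) attached 4-5 hr, then exposed to compound overnight at 37C, 5% CO2. Blue fluorescence read at 405/460 nm, with triamterene as reference fluorophore.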

[9] = qHTS assay to test for compound auto fluorescence at 590 nm (red) in HEK293 cells (AID 720679)
How it was run: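 HEK293 cells (2,000/well, 10% dialyzed FBS) attached 4-5 hr, then dosed with compound or DMSO and incubated overnight at 37C, 5% CO2. Red fluorescence read at 540/590 nm, Rose Bengal sodium as reference fluorophore.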

Measured: Potency

CO[C@H]1C[C@H](O[C@H]2[C@H](C)[C@@H](O[C@@H]3O[C@H](C)C[C@H](N(C)C)[C@H]3OC(C)=O)[C@@H](C)C[C@]3(CO3)C(=O)[C@H](C)[C@@H](OC(C)=O)[C@@H](C)[C@@H](C)OC(=O)[C@@H]2C)O[C@@H](C)[C@@H]1OC(C)=O
inactive: [1] | [2] | [3] | [4] | [5] | [6] | [7] | [8] | [9]

O=C1N=C2SCCN2C(=O)C1Cc1ccc(Cl)cc1 (stereo unspecified)
inactive: [1] | [2] | [3] | [4] | [5] | [6] | [7] | [8] | [9]

O=C1O[C@H]2[C@H](O)[C@@H]1OC(O)[C@H]2O (stereo partly specified)
inactive: [1] | [2] | [3] | [4] | [5] | [6] | [7] | [8] | [9]

C#CCOc1ccc2c(C)cc(=O)oc2c1
inactive: [1] | [2] | [3] | [4] | [5] | [6] | [7] | [8] | [9]

CCc1ccc(S(=O)(=O)O)cc1
inactive: [1] | [2] | [3] | [4] | [5] | [6] | [7] | [8] | [9]

CC1(C)S[C@@H]2[C@H](NC(=O)C(C(=O)O)c3ccsc3)C(=O)N2[C@H]1C(=O)O (stereo partly specified)
inactive: [1] | [2] | [3] | [4] | [5] | [6] | [7] | [8] | [9]

CC(C)c1nc(N(C)S(C)(=O)=O)nc(-c2ccc(F)cc2)c1/C=C/C(O)CC(O)CC(=O)O (stereo unspecified)
inactive: [1] | [2] | [3] | [4] | [6] | [7] | [8] | [9]

CCCCCCCCCCCCCCCC(=O)O[C@@H]1[C@@H](O)[C@@H](O)[C@@H]([C@H](NC(=O)[C@@H]2C[C@@H](CCC)CN2C)[C@H](C)Cl)O[C@@H]1SC
inactive: [1] | [2] | [3] | [4] | [5] | [6] | [7] | [8] | [9]
